SNCA expr inhib = inhibitors of alpha-synuclein (SNCA) gene expression; Potency, µM (titrated, usually from 57.2 µM), for inactives: at the highest dose activity change, negative = inhibition, usual class: inhibitors; 0.17% of 140,000 active; HEK-293 SNCA-luciferase knock-in, luminescence, 24 h;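 also: potency is read from the fitted curve at half-maximal effect; plate controls were DMSO cells for no effect and cell-free wells for full effect; nearly all actives have a fitted effect of over 45% in size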
HEK293 viab = counter-screen for SNCA expression inhibitors: cell viability; HEK-293-SNCA-luc viability, GF-AFC fluorescence, 24 h; Potency, µM (top dose mostly 57.1 µM), for the others: at the highest dose activity change, negative = cytotoxicity, hits mostly cytotoxic; 0.12% of 150,000 active; AID 1671193;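 also: potency is read from the fitted curve at half-maximal effect; 0% = DMSO-treated cells and -100% = medium-only wells without cells; nearly all actives have a fitted effect of over 30% in size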
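HEK-293-SNCA-luc cells (1500/well) plated 24 h, then exposed 24 h to a dilution series; GF-AFC added 30 min at 37C, fluorescence 405/540 nm; normalised to medium-only and DMSO wells, Hill fit.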
IP6K1 inh = IP6K1 kinase inhibition. Q92551. IP6K1 kinase, ADP-Glo luminescence, 2 h; hits give low values. activity change, % (series mostly up to about 58 µM). 0.81% of 140,000 active. AID 1645851; in the data active = activity change below about -25%
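ADP-Glo luminescence measures ADP made by human IP6K1 during a 2 h RT reaction with ATP/IP6 (mix at 1.3 mM/130 uM); top library doses 57.5 and 19.1 uM final.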
NIH3T3 tox = cytotoxic compounds in NIH 3T3 cells; NIH 3T3 viability, CellTiter-Glo ATP luminescence, 48-72 h; Potency, µM (doses to about 96.7 µM), for the others: at the highest dose activity change, negative = cytotoxicity, usual class: inhibitors; 4.3% of 94,000 active; also: potency is read from the fitted curve at half-maximal effect; nearly all actives have a fitted effect of over 55% in size
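Cytotoxicity was measured by CellTiter-Glo ATP luminescence after 48 or 72 h compound exposure at 37 °C. Mouse NIH 3T3 fibroblasts were seeded at 400 cells/well and dosed by 23 nL pin transfer.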
FLuc inh = Photinus pyralis luciferase inhibition; 2.5% of 76,000 active; purified P. pyralis luciferase, luminescence, biochemical; Potency, µM (highest dose often 115 µM), usual class: inhibitors; P08659; AID 1347043; also: potency is read from the fitted curve at half-maximal effect; nearly all actives have a fitted effect of over 65% in size
Target sequence (P08659 whole entry, looked up): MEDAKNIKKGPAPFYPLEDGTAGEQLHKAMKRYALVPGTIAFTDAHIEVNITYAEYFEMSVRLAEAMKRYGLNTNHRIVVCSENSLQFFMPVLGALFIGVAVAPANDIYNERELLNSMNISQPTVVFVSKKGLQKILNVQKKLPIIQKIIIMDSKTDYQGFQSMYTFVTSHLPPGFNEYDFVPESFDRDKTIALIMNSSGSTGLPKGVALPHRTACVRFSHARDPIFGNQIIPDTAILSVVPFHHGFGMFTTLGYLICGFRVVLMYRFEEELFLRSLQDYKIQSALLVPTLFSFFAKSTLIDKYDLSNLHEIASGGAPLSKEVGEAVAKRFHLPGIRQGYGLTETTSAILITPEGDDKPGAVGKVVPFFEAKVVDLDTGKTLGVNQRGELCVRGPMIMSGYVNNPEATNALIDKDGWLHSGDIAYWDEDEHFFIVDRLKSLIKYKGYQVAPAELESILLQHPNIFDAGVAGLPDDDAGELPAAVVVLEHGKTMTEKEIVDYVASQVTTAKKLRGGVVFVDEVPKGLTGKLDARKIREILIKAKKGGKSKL
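Cell-free enzyme assay, 10nM P. pyralis luciferase, luciferin and ATP each at 10uM. Inhibition profiled over a 6-point titration, read as luminescence.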
HEK293 tox = kills HEK 293 cells; Potency, µM (highest dose often 115 µM), for the others: top-dose activity change, negative = cytotoxicity, actives largely listed as inhibitors; 6.6% of 94,000 active; AID 1345083; HEK 293 viability, ATP luminescence (CellTiter-Glo), 48-72 h; also: potency is read from the fitted curve at half-maximal effect; nearly all actives have a fitted effect of over 60% in size
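Pintool-delivered compounds were incubated with HEK 293 cells (250 cells/well) at 37 degree Celsius for 48 or 72 hr. ATP-dependent luminescence (CellTiter-Glo) then reported remaining viable cells.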
An asterisk follows results filed as active; i = inactive; u = inconclusive; x = no result shown; [ ] = remark or other dose. A selection: hits, their analogues and other compounds. The true share with any hit is near 7.3%. Unless noted, calls follow the shape of the dose curve; as a rule, active = well fitted curve in the direction sought with a large enough effect; inconclusive = small, poorly fitted or top-dose-only effect, or another doubt; inactive = no such curve, though single readings can be large; an effect the other way counts as inactive or inconclusive. Unless noted, % is scaled to controls: 0 for no effect and ±100 for the full control effect.

SMILES | SNCA expr inhib | HEK293 viab | IP6K1 inh | NIH3T3 tox | FLuc inh | HEK293 tox
O=C(c1ccccc1F)N1CC(Oc2ccc(-c3nc(-c4ccccc4)no3)cc2)C1 | 5% | -26% | 7 | 45µM* | u | 28µM*
O=C(O)CCn1ncc2cc(OCC3CCN(C(=O)CCC(F)(F)F)CC3)ccc21 | 30%[87.6 µM] | 1%[87.6 µM] | -11 | 13µM* | i | -9%[172 µM]
c1ccc2c(c1)COC1(CCNC1)CN2CC1CCCC1 (centres undefined) | -17%[87.6 µM] | -17%[87.6 µM] | -15 | 35µM* | x | 50µM*
Cc1ccccc1-c1cnc2[nH]cc(CC(=O)NCc3ccco3)c2c1 | -7%[87.6 µM] | -20%[87.6 µM] | -22 | u | i | 71µM*
COCCN1CCCCCC(O)c2cc(C(=O)NCCN3CCCC3)ccc21 (centres undefined) | -20% | 5% | 5 | u | i | u
O=C(Cc1c[nH]c2ncc(-c3cccnc3)cc12)NCc1cccc(F)c1 | -28%[87.6 µM] | -18%[87.6 µM] | -7 | 25µM* | i | u
COc1ccc(C(=O)N2CCCC3(C2)NC(=O)N(Cc2ccc(Cl)cc2)C3=O)cc1 (centres undefined) | -10% | -6% | -9 | -20% | i | 50µM*
CNc1nc2c(s1)C(c1ccccc1F)CC(=O)N2 (centres undefined) | -9% | -15% | -11 | 3% | i | 9%
C=CCN1C[C@H]2COc3cc(OC)ccc3[C@H]2N(C(=O)c2ccccc2)CCC1=O | x | x | 7 | u | x | -24%
COc1ccc(OC)c(S(=O)(=O)N2CCC(c3nc(-c4cccn4C)no3)CC2)c1 | -24% | -13% | 8 | u | x | 40µM*
O=C(Nc1ccc(F)cc1)C1CN(c2ccnc3ccnn23)C1 | -5%[87.6 µM] | -7%[87.6 µM] | 0 | u | x | u
Cc1ccc(-c2cc3c(=O)n(CCNC(=O)c4cc(F)ccc4F)ccn3n2)c(C)c1 | 94% | 6% | -7 | -19% | u | -10%
COc1cc2c(=O)c(S(=O)(=O)c3ccc(F)cc3)cn(Cc3ccc(Cl)cc3)c2cc1OC | 25% | -9% | -14 | x | x | x
CCCCCC(=O)Nc1ccc([C@H]2OCC(=O)N(Cc3nccn3C)[C@@H]2CO)cc1 | 48%[87.6 µM] | -5%[87.6 µM] | 1 | -18%[174 µM] | 71µM* | -15%[172 µM]
CSc1ccc(NC(=O)C2CCN(C(=O)c3nnn4c3COC(c3ccc(C)cc3)C4)CC2)cc1 (centres undefined) | 38% | 1% | 0 | -13% | u | -7%
CC(C)c1cccc(NC(=O)c2ccc3c(c2)N(C)C2CCCCN2C3=O)c1 (centres undefined) | 37% | 13%[12.5 µM] | 19 | u | i | 28µM*
O=C(CCC1CCCC1)N1CCC2(CC1)CC(CO)N(C(=O)c1ccccc1)C2 (centres undefined) | 30% | 0% | -9 | -37% | x | u
O=C(CCS(=O)(=O)c1nc(-c2cccs2)cc(C(F)(F)F)n1)Nc1ccc(F)c(Cl)c1 | u | u | -11 | x | x | x
COc1ccc(-c2ccc3c(c2)C(=O)N2CCN(C(=O)c4ccccc4)C[C@@H]2C(=O)N3)cc1 | 2% | 0% | -2 | u | u | u
Cn1c(CO[C@H]2CN(Cc3ccc4c(c3)OCCO4)C[C@H]2F)nc2ccccc21 | u | -7%[87.6 µM] | 3 | 89µM* | i | u
COc1ccc(CC(=O)NCCNC(=O)c2ccc(-c3cccc(C(F)(F)F)c3)cc2)cc1 | x | x | 7 | -24% | x | 25µM*
O=C(NCC1CC1)c1ccc2c(c1)C1(CCN(CC3CC3)C1)CN2Cc1ccccc1 (centres undefined) | -30%[87.6 µM] | -5%[87.6 µM] | 11 | 79µM* | i | u
CNC(=O)CCn1ncc2cc(OCc3ccccc3-c3ccc(F)cc3F)ccc21 | -14%[87.6 µM] | -6%[87.6 µM] | -1 | u | u | 79µM*
COc1ccc(F)cc1S(=O)(=O)N1CCCC(Cn2c(C)nc3cccnc32)C1 (centres undefined) | 3% | 3% | -9 | u | i | u
Cc1ccc(-c2noc(-c3ccccc3NC(=O)c3ccccc3)n2)cc1 | 116% | 8% | 9 | x | x | x
SMILES | SNCA expr inhib | HEK293 viab | IP6K1 inh | NIH3T3 tox | FLuc inh | HEK293 tox
O=c1c2nc(N3CCC(c4ccccc4)CC3)ccc2ncn1-c1cccnc1 | 9%[87.6 µM] | -3%[87.6 µM] | 9 | u | u | u
O=S(=O)(c1ccccc1)N1CCC(F)(c2nc(-c3ccncc3)no2)CC1 | -10% | 0% | 4 | u | x | 32µM*
CCOc1cc(CNc2ccc(O)cc2)ccc1OCc1ccc(Cl)cc1 | -2% | -26% | -17 | x | x | x
COCC1CCN(S(=O)(=O)N2CCCCC2CCc2ccccc2)CC1 (centres undefined) | 3% | -13% | 16 | u | i | 45µM*
O=C(NC1CCN(c2cc(-c3ccc(F)cc3)[nH]n2)CC1)c1c[nH]c2ccccc12 | -21% | -12% | 23 | 32µM* | i | u
COCCNC(=O)c1nc2sccn2c1-c1ccc(C(F)(F)F)cc1 | -26% | 3% | 23 | u | x | -27%
O=C(NCCN1CCOCC1)c1ccc(-c2ccc(N3CCCCC3)nc2)cc1 | 19% | -23% | -4 | u | 32µM* | u
COc1cccc(CN2CCCC3(COc4ccccc4C(=O)N3)C2)c1 (centres undefined) | -10%[87.6 µM] | 6%[87.6 µM] | 18 | u | i | u
CN1CCc2nc3sc(C(=O)Nc4c(F)cccc4F)c(N)c3cc2C1 | 183% | 11% | -14 | x | x | x
COc1ccc(N2CC3(COCC2=O)CN(c2ccc(C(F)(F)F)cn2)C3)cn1 | 9%[87.6 µM] | 1%[87.6 µM] | 11 | 40µM* | i | -20%[172 µM]
CCOCCOC1CCN(C(=O)c2cc(-c3cccc(OC)c3)n[nH]2)CC1 | 66% | -1%[12.5 µM] | 5 | -28% | 25µM* | -22%
CN1c2cc(C(=O)Nc3ccc(Br)cc3)ccc2C(=O)N2CCCCC21 (centres undefined) | 100% | 6%[12.5 µM] | 15 | u | 32µM* | u
Cc1ccc(-c2cc(N3CCCN(C(=O)c4ccco4)CC3)n[nH]2)cc1C | 65% | 7% | 9 | 32µM* | i | u
O=C(NCCc1cccc(Oc2ccccc2)c1)[C@H]1CCC[C@H](O)C1 | -10% | -7% | 42 | -35% | i | u
O=C(NCc1cccc(F)c1)C1CCN(c2nccc(Nc3ccccc3Cl)n2)CC1 | -12% | -10% | -1 | u | x | 45µM*

Bioassay records (PubChem BioAssay)
